Values without a mark were called inactive. How the calls were made is not given here.
These molecules were tested against Pantothenate synthetase (Mycobacterium tuberculosis (strain ATCC 25618 / H37Rv)) (UniProt P9WIL5) (assay: Recombinant Mtb pantothenate synthetase (PanC) inhibitors, coupled enzyme, confirmatory (AID 375;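 further: 0% = full reaction with vehicle and 100% = no enzyme background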)). Details: coupled enzyme assay; at 10 µM, active compounds read high.
Chain of Pantothenate synthetase (Mycobacterium tuberculosis (strain ATCC 25618 / H37Rv)) (P9WIL5 whole entry, looked up): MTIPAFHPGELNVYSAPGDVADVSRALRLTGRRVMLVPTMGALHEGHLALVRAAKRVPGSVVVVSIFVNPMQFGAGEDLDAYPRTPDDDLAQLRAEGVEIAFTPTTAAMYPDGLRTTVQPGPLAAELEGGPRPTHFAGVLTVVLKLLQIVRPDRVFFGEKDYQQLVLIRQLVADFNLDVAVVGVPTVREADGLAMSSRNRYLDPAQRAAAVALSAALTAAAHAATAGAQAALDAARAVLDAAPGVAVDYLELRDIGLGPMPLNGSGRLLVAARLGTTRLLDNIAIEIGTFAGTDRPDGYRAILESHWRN
Work on `Cn1cnnc1Sc1nc2c(c(=O)n(C)c(=O)n2C)n1C` yielded an inhibition of 0%.
Work on `CCOC(=O)CSc1nnc(CNC(=O)c2ccc(OC)c(OC)c2)n1C` yielded an inhibition of 0%.
`O=C(C1CCN(c2nnc(-n3cccc3)s2)CC1)N1CCN(Cc2ccc3c(c2)OCO3)CC1` was tested, and the inhibition was 10%.
For `COc1ccc2c(c1)OC(O)(C(F)F)CC2=O` (stereo not given), the inhibition was 0%.
Molecule `Cn1c(=O)oc2cc(S(=O)(=O)NC3CCN(Cc4ccccc4)CC3)ccc21` has an inhibition of 0%.
`Cc1cccc2c1N(CC(=O)OC(C)C)C(=O)C2=O` showed an inhibition of 0%.
Work on `O=C(NC1CCN(Cc2ccccc2)CC1)C1CCN(S(=O)(=O)c2cccc3cccnc23)CC1` yielded an inhibition of 0%.
For `CN(C)c1ccc(NC(=O)c2ccncc2)c2ccccc12`, the inhibition was 6%.
`CCSc1ccccc1C(=O)NCc1ccc(S(N)(=O)=O)cc1` gave an inhibition of 0%.
For `COc1ccc2nc(SCC(=O)NC(C)C)[nH]c2c1`, the inhibition was 0%.
With `CCNC(=O)N1c2ccc(OCC)cc2C(C)=CC1(C)C` the inhibition was 0%.
`COc1ccccc1-c1c(C)nn2c(N3CCC4(CC3)OCCO4)cc(C)nc12` showed an inhibition of 5%.
Work on `COc1ccc(S(=O)(=O)N2CN(Cc3ccco3)c3nc4ccccc4nc32)cc1` yielded an inhibition of 0%.
`COc1ccccc1CNS(=O)(=O)c1cccc(S(=O)(=O)N2CCOCC2)c1` showed an inhibition of 0%.
In the case of `CN(C)C=Nc1nonc1N`, the inhibition is reported as 10%.
`Cc1cc(NCCN2CCOCC2)n2nc(C)c(-c3ccccc3)c2n1` showed an inhibition of 0%.
With `Cc1[nH]nc2c1C(c1ccc(F)cc1)C1=C(CC(C)(C)CC1=O)N2` (stereo not given) the inhibition was 11%.
In the case of `Cc1ccc(C)c(N(CC(=O)NCc2ccco2)C(=O)CCC(=O)Nc2ccccn2)c1`, the inhibition is reported as 0%.
`Cc1ccc(NC2=NC(c3ccccc3)n3c(nc(C)cc3=O)N2)cc1` (stereo not given) gave an inhibition of 13%.
`Cc1c(C(=O)NCc2ccoc2)oc2ccc3c(c12)C(=O)CC(C)(C)O3` gave an inhibition of 2%.
`COc1ccc(Cn2nnnc2CN2CCOCC2)cc1` gave an inhibition of 6%.
With `CC[N+](C)(CC)CCOC(=O)C(O)(c1ccccc1)C1CCCCC1` (stereo not given) the inhibition was 0%.
With `Cc1cc(C(=O)Nc2ccc(S(=O)(=O)Nc3onc(C)c3C)cc2)cs1` the inhibition was 4%.
With `COc1cc2c(OC)cccc2cc1C(=O)O` the inhibition was 0%.
`O=C(Cn1ncc2c(=O)oc3ccccc3c21)NCC1CCCO1` (stereo not given) showed an inhibition of 4%.
For `Cn1c(SCC(=O)c2ccc(-c3ccccc3)cc2)nnc1-c1ccco1`, the inhibition was 2%.
With `O=C(Nc1ncnc2sc3c(c12)CCCCC3)c1ccco1` the inhibition was 10%.
`C=CCNC(=O)C1CC(=O)N(c2ccc(OCC(=O)Nc3ccc(OC)cc3)cc2)C1` (stereo not given) was tested, and the inhibition was 0%.
`CC1CCN(CCC(=O)Nc2ccc(Br)cc2)CC1` gave an inhibition of 0%.
`CC1Cn2c(nnc2-c2ccc(F)cc2)S1` (stereo not given) showed an inhibition of 6%.
Molecule `N=c1nc(N2CCCCC2)cc(N)n1O` has an inhibition of 0%.
`CN1CCCC(OC(=O)c2ccc3c(c2)OCCO3)C1` (stereo not given) was tested, and the inhibition was 0%.
For `CCOC(=O)c1ccc(N2C(=O)CC(N3CCN(C/C=C/c4ccccc4)CC3)C2=O)cc1` (stereo not given), the inhibition was 2%.
For `O=C1CC(c2ccco2)=Nc2ccccc2N1`, the inhibition was 6%.
For `CCOCCn1c(CN2CCN(c3cccc(Cl)c3)CC2)nc2c1c(=O)n(C)c(=O)n2C`, the inhibition was 4%.
Molecule `COCCNC(=O)Cn1nc(C(F)(F)F)c(Br)c1C` has an inhibition of 0%.
`CCc1nnc(NC(=O)CSc2nnc(-c3ccoc3C)n2CC(C)C)s1` was tested, and the inhibition was 0%.
`CCC(=O)N1CCCc2cc(S(=O)(=O)N3CCCc4ccccc43)ccc21` gave an inhibition of 4%.
Molecule `COC(=O)CCn1nnc(-c2ccc(C)cc2)n1` has an inhibition of 1%.
With `CCC(C)C(NC(=O)C1CCC(C)CC1)C(=O)NCc1cccnc1` (stereo not given) the inhibition was 6%.

— PubChem BioAssay
